The structures appear in SMILES notation. Records with an inconclusive call do not appear. Calls of active or inactive are those of the source. Unless noted, calls follow the shape of the dose curve; as a rule, active = well fitted curve in the direction sought with a large enough effect; inconclusive = small, poorly fitted or top-dose-only effect, or another doubt; inactive = no such curve, though single readings can be large; an effect the other way counts as inactive or inconclusive.

Test [1] deals with Alpha-galactosidase A (Homo sapiens) (UniProt P06280). Description: Counterscreen for Glucocerebrosidase Inhibitors: qHTS Assay for Human alpha-Galactosidase at pH 4.5 (AID 992). In outline: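 Read-out is 4-methylumbelliferone fluorescence (365 nm excitation, 440 nm emission) after a pH 10 NaOH/glycine stop. Reactions held 2 nM enzyme and 80 uM substrate at pH 4.5 for 20 min at room temperature.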
Alpha-galactosidase A (Homo sapiens), sequence (P06280 whole entry, looked up): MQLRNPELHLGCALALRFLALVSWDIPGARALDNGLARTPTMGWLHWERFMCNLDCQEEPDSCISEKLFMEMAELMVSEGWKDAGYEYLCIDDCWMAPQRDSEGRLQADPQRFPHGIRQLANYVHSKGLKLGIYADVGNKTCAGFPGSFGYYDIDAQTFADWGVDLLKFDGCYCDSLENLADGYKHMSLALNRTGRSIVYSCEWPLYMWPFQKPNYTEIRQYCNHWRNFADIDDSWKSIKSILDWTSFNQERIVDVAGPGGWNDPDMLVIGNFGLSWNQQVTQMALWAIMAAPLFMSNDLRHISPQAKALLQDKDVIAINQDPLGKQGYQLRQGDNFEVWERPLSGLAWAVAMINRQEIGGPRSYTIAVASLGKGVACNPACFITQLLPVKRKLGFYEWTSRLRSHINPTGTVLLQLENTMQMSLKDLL
A general note: Counterscreens check selectivity or assay interference.

Test [2] addresses alpha-glucosidase (Oryza sativa, rice) (UniProt Q653V4). Description: Counterscreen for Glucocerebrosidase Inhibitors: qHTS Assay for Rice alpha-Glucosidase at pH 5.0 (AID 997). An outline of the steps:
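Rice alpha-glucosidase (4 nM final) with 400 uM 4-methylumbelliferyl-alpha-D-glucopyranoside in citrate buffer pH 5.0, 20 min at room temperature, stopped at pH 10; fluorescence 365/440 nm, compounds 0.7 nM–77 uM, AC50 from Hill fits.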

The nature of test [3]: Validation of Assay for Modulators of Lamin A Splicing (AID 1459; active = well fitted curve in the direction sought with a large enough effect in the signal ratio; the % refers to the signal ratio;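 also: cells exposed to compound for two days before reading; ratio rise marks activators and ratio drop marks inhibitors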). In outline:
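S3 HeLa cells stably expressing a lamin A-EGFP splicing minigene and DsRed2 were seeded at 600 cells/well in Opti-MEM with 2% FBS, pin-dosed, and incubated 48 hrs at 37 °C, 5% CO2. Laser-scanning cytometry (488 nm) gave GFP/RFP total intensity ratio.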

Test [4] concerns the target DNA repair nuclease/redox regulator APEX1 (Homo sapiens) (UniProt P27695). Put plainly: qHTS Validation Assay for Inhibitors of the Human Apurinic/apyrimidinic Endonuclease 1 (APE1) (AID 1705; also: potency is read from the fitted curve at half-maximal effect). In outline:
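Human APE1 was preincubated with compound for 15 min at room temperature, then 50 nM (final) THF-abasic double-stranded DNA substrate bearing 5'-TAMRA and 3'-BHQ-2 was added. Incision-driven fluorescence rise (ex 525/em 598 nm) was read kinetically.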
(In general: In qHTS, concentration-response curves come from the screen itself.)

Test [5] can be described thus: Counterscreen for APE1 Inhibitors: Fluorescent Dye Displacement Validation Assay (AID 1707). In outline: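 ThO 250 nM + dsDNA 50 nM (THF abasic site, 5'-TAMRA), Tris-HCl pH7.5/50mM NaCl/2 mM MgCl2/0.01% Tween-20; compounds pin-transferred; ex 480/em 540 nm endpoint. Neutral = no compound; no-DNA ThO wells = negative control.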
Test [6] deals with Endonuclease 4 (Escherichia coli (strain K12)) (UniProt P0A6C1). Put plainly: Counterscreen for APE1 Inhibitors: qHTS Validation Assay for Inhibitors of Endonuclease IV (AID 1708). Also: potency is read from the fitted curve at half-maximal effect. In outline:
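Concentration-response counterscreen run identically to the APE1 assay: 15 min room-temperature preincubation of 2 nM enzyme with compound, reaction started with 50 nM quenched abasic DNA, progress taken from kinetic fluorescence.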

Test [7] in a line: qHTS for differential inhibitors of proliferation of Plasmodium falciparum line D10 (AID 1877).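 Also: parasites grown with compound for 72 h before DNA staining.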 Also: potency is read from the fitted curve at half-maximal effect.
A short description of test [8]: qHTS for differential inhibitors of proliferation of Plasmodium falciparum line 7G8 (AID 1815).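 Also: parasite growth measured after three days of incubation.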 Also: potency is read from the fitted curve at half-maximal effect.
Test [9] in a line: qHTS for differential inhibitors of proliferation of Plasmodium falciparum line GB4 (AID 1816).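 Also: parasite growth measured after 72 h incubation.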 Also: potency is read from the fitted curve at half-maximal effect. Particulars: Potency: Plasmodium falciparum GB4 proliferation inhibition.
Test [10] in a line: qHTS for differential inhibitors of proliferation of Plasmodium falciparum line 3D7 (AID 1876). Also: potency is read from the fitted curve at half-maximal effect.

DNA repair nuclease/redox regulator APEX1 (Homo sapiens), sequence (P27695 whole entry, looked up): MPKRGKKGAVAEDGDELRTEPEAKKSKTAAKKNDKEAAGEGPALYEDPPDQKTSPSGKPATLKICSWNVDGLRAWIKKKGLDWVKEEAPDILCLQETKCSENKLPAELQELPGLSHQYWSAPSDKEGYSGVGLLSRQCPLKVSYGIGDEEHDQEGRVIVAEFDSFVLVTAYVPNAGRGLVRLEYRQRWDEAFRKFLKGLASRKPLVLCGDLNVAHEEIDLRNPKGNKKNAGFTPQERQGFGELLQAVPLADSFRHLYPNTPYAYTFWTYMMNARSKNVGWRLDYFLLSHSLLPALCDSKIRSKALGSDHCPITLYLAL

`N#CC(C#N)=C(N)/C(C#N)=C/c1ccc(O)cc1`: the call in test [1], in [2] and in [3] was inactive. Further, the Potency entry in test [4], in test [5], in test [6] and in test [7] was “inactive” each time.

As to `CC1CCN=C(N)S1` (stereo not given), the call in test [3] was inactive. The Potency entry in test [4], in test [5], in test [6], in test [8] and in test [7] was “inactive” each time.

As for `CCCN(CCc1ccccc1)C1CCc2c(O)cccc2C1` (stereo not given), in test [3], the compound was called inactive. Besides, the Potency entry in test [4] and in test [5] was “inactive” throughout. In addition, the Potency in [8] is 1.12 µM (active); in test [9], 0.891 µM (active); in test [10], 3.16 µM (active); in test [7] it was 5.01 µM (active).

Take `Cc1nc(N=Nc2ccc(C(=O)O)cc2)c(COP(=O)(O)O)c(C=O)c1O`: the result in [1], in test [2] and in test [3] was inactive. In addition, the Potency result in test [4], in test [5], in test [8], in [9], in test [10] and in test [7] was “inactive” each time.

For `OC1(c2ccc(Cl)cc2)CCN(Cc2c[nH]c3ccccc23)CC1`, the outcome in [1], in [2] and in test [3] was inactive. Besides, the Potency result in test [4] and in [5] was “inactive” in each case.

With `COc1cc2c(CCNC(C)=O)c[nH]c2cc1O`, the compound was called inactive in test [1], in [2] and in test [3]. Also, the Potency in [4] is 39.8 µM (active). Also, the Potency entry in test [5], in test [6], in test [8], in test [10] and in [7] was “inactive” each time.

Turning to `CCCc1c(-c2ccc(O)cc2)nn(-c2ccc(O)cc2)c1-c1ccc(O)cc1`, the compound was classed as inactive in test [1], in [2] and in test [3]. The Potency result in [4], in [5], in test [9], in [10] and in test [7] was “inactive” each time.

In the case of `CCCn1c(=O)c2[nH]c(-c3ccc(S(=O)(=O)O)cc3)nc2n(CCC)c1=O`, the compound was called inactive in test [1], in [2] and in test [3]. For the same compound, the Potency entry in test [4], in test [6], in [8], in test [10] and in [7] was “inactive” in each case.

With `O=c1[nH]c2cc(Cl)ccc2c(O)c1-c1ccc(Oc2ccccc2)cc1`, the call in test [1], in test [2] and in [3] was inactive. Further, the Potency entry in [4], in [5], in [6], in test [8], in [10] and in test [7] was “inactive” throughout.

Take `Nn1nnc2ccccc21`: the compound was classed as inactive in test [1], in [2] and in test [3]. Also, the Potency entry in test [4], in [5] and in test [6] was “inactive” in each case. Besides, the Potency in test [8] and in test [7] was 12.6 µM (active) throughout.

As for `CN(C)C(=O)/N=N/C(=O)N(C)C`, in [3], the compound was called inactive. The Potency result in test [5], in test [6], in test [8], in test [9], in test [10] and in test [7] was “inactive” in each case.

Take `COC(=O)C1=C(C)NC(C)=C([N+](=O)[O-])C1c1ccccc1C(F)(F)F` (stereo not given): the call in test [3] was inactive. For the same compound, the Potency result in test [4], in [5], in test [6] and in [7] was “inactive” throughout.

On to `CC[C@H](NC(=O)c1c(C)c(-c2ccccc2)nc2ccccc12)c1ccccc1`, for which the compound was classed as inactive in test [1], in test [2] and in test [3]. Besides, the Potency entry in test [4], in [5] and in test [6] was “inactive” in each case. In addition, the values for the Potency in test [8] and in test [9] were 7.08 µM (active) and 11.2 µM (active), respectively.

As to `COC(=O)C(C)(N)Cc1ccc(O)cc1` (stereo not given), in [3], the outcome was inactive. The Potency result in test [4], in [5] and in [6] was “inactive” in each case. For the same compound, the Potency in [9] was 14.1 µM (active).

Consider `N#C/C(=C\c1ccc(O)c(O)c1)C(=O)NCCCNC(=O)/C(C#N)=C/c1ccc(O)c(O)c1`, for which the compound was called inactive in test [1], in test [2] and in [3]. The Potency entry in test [4] is “inactive”.

For `O=C1C2C=CC=CC2=NC(=S)N1CCN1CCC(=C(c2ccc(F)cc2)c2ccc(F)cc2)CC1` (stereo not given), in test [3], the call was inactive. The Potency result in [4], in test [5] and in test [7] was “inactive” each time. Besides, the Potency in test [8] is 8.91 µM (active).

For the compound `C=CC1(C)CC(=O)C2(O)C(C)(O1)C(OC(C)=O)C(O)C1C(C)(C)CCC(O)C12C` (stereo not given), the result in [3] was inactive. Further, the Potency result in test [4], in test [5], in [6], in test [9], in test [10] and in [7] was “inactive” throughout.

As to `COC(=O)[C@H](NC(=O)c1cc(-c2ccccc2)nc2ccccc12)c1ccccc1`, the compound was classed as inactive in test [1], in test [2] and in test [3]. The Potency result in test [4], in test [5], in test [10] and in [7] was “inactive” each time. In test [8], the Potency was 11.2 µM (active).

As to `C#CC(N)CCC(=O)O` (stereo not given), in test [3], the outcome was inactive. Further, the Potency entry in test [4], in test [5], in [8], in test [9], in test [10] and in [7] was “inactive” in each case.

Regarding `O=C(OCCN1CCOCC1)C1(c2ccccc2)CCCCC1`, the compound was called inactive in test [1], in test [2] and in [3]. Besides, the Potency result in [4] and in test [5] was “inactive” in each case. The Potency in test [9] is 10 µM (active).

For `O=[N+]([O-])c1cccc2c(Br)[nH]nc12`, the compound was classed as inactive in [1], in [2] and in test [3]. Also, the Potency entry in [4], in [5], in test [6], in [8], in test [10] and in [7] was “inactive” each time.

As for `CC(=O)NNC(=O)N1Cc2ccccc2Oc2ccc(Cl)cc21`, the call in test [1], in test [2] and in test [3] was inactive. Also, the Potency result in test [4], in test [5], in [9], in [10] and in [7] was “inactive” in each case.

`O=C1NC(=O)c2cc(Nc3ccccc3)c(Nc3ccccc3)cc21`: the call in [1], in [2] and in test [3] was inactive. For the same compound, the Potency entry in test [4] and in [5] was “inactive” throughout. For the same compound, the Potency was 8.91 µM (active) in test [8], 10 µM (active) in [9] and 12.6 µM (active) in test [10].

On to `CC(N)(C(=O)O)c1ccc(C(=O)O)cc1` (stereo not given), for which the call in test [3] was inactive. The Potency entry in test [4], in test [5], in test [8], in [9], in test [10] and in test [7] was “inactive” throughout.

In the case of `Cn1c(=O)c2[nH]c(-c3ccc(S(=O)(=O)O)cc3)nc2n(C)c1=O`, the outcome in test [1], in test [2] and in [3] was inactive. Besides, the Potency entry in test [4] and in test [6] was “inactive” each time.

In the case of `CCCCCCCCCCCCCCC[C@H](O)[C@H](N)CO`, the compound was called inactive in [1], in test [2] and in test [3]. Moreover, the Potency result in test [4] and in test [10] was “inactive” in each case. Also, the Potency in test [6] was 31.6 µM (active).

For the compound `N[C@H]1CONC1=O`, the compound was called inactive in test [3]. For the same compound, the Potency entry in [4], in test [5], in [8], in test [9], in test [10] and in [7] was “inactive” in each case.

As for `CNc1ncnc2c1ncn2[C@H]1C[C@H](OP(=O)(O)O)[C@@H](COP(=O)(O)O)O1`, the outcome in test [3] was inactive. Also, the Potency entry in test [4], in [5], in test [8], in test [9], in test [10] and in test [7] was “inactive” in each case.

The values above are taken from PubChem BioAssay (NCATS).
